In the supplement of paper PMC10849652:
Targets with a hit are over-represented here; the source holds about 8,800 in all. About 0.5% of all pairs of compound and target were hits.

Compound: CN1CC[C@H](c2c(O)cc(O)c3c(=O)cc(-c4ccccc4Cl)oc23)[C@H](O)C1 [alvocidib]
Experiment: log2 fold change, soluble protein after heating vs DMSO (PISA); higher = thermal stabilisation; K562 lysate, 10 uM; active = over 0.2 and 3.5 SD of the protein, either way, in both replicates (recomputed)
Outline: (§1)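 Values give the log-two fold change in thermal stability against solvent controls, from duplicates. Crude K562 extract at 1 mg/mL protein, made by dounce homogenisation in PBS pH 7.4 with 1 mM MgCl2, was treated with 10 μM compound for 30 min. After 3 min heating across 48°C-58°C, aliquots were pooled, adjusted to 0.5% NP-40 at 4°C and centrifuged at 21,000xg for 90 min. The supernatant was measured by TMTpro 16plex LC-MS/MS with channel sums equalised.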

UniProt Q9UPW0, sequence (Q9UPW0 whole entry, looked up): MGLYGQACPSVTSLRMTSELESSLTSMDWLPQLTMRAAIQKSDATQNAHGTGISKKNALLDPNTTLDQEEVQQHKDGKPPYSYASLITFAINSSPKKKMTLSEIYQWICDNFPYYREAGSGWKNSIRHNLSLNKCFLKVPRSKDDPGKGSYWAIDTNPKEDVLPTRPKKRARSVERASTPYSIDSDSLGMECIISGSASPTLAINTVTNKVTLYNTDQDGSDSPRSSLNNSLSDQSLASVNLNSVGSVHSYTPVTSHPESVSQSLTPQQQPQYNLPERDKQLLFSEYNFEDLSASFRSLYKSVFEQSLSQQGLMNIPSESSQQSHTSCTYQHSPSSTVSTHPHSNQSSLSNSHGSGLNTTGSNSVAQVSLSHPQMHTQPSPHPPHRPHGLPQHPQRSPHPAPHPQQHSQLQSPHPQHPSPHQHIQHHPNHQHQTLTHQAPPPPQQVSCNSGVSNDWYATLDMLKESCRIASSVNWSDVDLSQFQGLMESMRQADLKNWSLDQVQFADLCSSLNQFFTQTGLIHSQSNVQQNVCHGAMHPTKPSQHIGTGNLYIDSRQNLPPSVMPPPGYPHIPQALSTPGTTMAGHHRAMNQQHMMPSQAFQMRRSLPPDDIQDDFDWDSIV
UniProt Q13144, sequence (Q13144 whole entry, looked up): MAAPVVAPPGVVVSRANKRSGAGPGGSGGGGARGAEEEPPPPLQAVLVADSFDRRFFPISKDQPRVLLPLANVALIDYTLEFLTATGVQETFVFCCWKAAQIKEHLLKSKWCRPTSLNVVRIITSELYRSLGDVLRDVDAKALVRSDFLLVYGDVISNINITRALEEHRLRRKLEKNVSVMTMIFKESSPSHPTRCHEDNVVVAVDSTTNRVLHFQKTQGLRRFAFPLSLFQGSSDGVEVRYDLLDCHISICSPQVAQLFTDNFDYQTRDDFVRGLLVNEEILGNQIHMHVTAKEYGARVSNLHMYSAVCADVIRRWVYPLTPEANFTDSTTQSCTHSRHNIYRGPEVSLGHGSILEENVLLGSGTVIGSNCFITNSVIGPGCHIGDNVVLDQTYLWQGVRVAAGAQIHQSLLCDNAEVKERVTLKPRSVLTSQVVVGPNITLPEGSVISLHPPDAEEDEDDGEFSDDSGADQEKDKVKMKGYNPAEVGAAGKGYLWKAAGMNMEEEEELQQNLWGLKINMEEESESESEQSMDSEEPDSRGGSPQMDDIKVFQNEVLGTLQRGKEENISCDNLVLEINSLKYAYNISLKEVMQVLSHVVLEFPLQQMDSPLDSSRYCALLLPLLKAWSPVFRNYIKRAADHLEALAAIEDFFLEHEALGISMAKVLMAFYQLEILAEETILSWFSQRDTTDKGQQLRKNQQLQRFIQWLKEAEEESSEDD
UniProt Q13347, sequence (Q13347 whole entry, looked up): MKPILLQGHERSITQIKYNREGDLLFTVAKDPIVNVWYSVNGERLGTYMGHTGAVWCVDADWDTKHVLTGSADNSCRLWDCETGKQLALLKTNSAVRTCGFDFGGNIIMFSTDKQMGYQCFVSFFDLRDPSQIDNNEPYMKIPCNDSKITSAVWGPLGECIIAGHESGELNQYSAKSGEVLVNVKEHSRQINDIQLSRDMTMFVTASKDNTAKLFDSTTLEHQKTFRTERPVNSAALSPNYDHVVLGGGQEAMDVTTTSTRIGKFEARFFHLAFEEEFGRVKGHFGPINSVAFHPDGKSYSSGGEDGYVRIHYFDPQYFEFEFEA
UniProt P51570, sequence (P51570 whole entry, looked up): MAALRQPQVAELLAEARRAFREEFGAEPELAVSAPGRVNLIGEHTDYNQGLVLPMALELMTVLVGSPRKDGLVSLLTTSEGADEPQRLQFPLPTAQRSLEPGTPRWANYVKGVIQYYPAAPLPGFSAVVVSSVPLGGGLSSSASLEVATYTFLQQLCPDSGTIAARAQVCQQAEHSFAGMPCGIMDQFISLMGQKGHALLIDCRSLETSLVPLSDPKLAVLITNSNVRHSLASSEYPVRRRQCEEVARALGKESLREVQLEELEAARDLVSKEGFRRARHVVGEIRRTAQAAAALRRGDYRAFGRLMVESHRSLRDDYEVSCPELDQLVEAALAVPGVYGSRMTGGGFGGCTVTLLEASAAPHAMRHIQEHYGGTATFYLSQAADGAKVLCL
UniProt P51116, sequence (P51116 whole entry, looked up): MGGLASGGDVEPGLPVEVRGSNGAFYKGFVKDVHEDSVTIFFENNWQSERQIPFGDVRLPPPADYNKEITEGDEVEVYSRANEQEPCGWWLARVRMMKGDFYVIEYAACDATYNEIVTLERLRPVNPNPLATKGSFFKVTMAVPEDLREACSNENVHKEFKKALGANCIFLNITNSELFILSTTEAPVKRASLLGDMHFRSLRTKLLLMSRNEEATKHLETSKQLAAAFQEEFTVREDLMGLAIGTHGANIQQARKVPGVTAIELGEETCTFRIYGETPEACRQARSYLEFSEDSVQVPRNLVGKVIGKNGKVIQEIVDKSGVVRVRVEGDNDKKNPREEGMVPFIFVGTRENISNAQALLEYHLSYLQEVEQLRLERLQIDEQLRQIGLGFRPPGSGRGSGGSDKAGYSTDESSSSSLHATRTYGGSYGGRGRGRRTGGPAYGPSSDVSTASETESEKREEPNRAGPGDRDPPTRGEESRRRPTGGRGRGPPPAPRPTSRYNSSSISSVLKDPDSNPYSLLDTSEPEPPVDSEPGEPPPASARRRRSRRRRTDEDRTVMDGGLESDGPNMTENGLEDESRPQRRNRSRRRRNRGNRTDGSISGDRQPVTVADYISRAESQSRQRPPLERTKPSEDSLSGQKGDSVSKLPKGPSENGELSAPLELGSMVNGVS
UniProt P02792, sequence (P02792 whole entry, looked up): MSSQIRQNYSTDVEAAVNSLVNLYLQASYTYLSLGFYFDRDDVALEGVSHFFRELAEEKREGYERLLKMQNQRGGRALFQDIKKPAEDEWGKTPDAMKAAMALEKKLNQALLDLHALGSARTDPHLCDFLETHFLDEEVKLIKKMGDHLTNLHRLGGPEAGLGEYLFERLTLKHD
UniProt O94905, sequence (O94905 whole entry, looked up): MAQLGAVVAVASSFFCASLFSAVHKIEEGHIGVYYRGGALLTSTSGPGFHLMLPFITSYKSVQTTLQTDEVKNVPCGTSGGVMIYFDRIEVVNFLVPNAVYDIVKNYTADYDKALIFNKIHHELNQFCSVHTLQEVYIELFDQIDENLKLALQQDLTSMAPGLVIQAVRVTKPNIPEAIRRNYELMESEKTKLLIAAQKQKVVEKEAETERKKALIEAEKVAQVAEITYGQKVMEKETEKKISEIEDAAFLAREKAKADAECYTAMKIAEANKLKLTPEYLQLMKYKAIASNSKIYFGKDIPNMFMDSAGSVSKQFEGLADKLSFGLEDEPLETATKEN
UniProt O75616, sequence (O75616 whole entry, looked up): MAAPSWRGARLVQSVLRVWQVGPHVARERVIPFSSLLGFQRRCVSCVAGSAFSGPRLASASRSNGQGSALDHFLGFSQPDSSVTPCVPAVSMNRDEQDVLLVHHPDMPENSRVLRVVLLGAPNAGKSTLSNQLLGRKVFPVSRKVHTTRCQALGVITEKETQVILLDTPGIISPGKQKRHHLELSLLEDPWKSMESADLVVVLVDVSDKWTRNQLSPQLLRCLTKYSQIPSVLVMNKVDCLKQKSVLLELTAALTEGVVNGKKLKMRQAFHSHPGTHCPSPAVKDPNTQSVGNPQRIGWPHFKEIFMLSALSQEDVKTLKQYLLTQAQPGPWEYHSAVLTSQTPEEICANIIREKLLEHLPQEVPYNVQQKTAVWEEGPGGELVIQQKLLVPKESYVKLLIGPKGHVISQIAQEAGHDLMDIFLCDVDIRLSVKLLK
UniProt Q15723, sequence (Q15723 whole entry, looked up): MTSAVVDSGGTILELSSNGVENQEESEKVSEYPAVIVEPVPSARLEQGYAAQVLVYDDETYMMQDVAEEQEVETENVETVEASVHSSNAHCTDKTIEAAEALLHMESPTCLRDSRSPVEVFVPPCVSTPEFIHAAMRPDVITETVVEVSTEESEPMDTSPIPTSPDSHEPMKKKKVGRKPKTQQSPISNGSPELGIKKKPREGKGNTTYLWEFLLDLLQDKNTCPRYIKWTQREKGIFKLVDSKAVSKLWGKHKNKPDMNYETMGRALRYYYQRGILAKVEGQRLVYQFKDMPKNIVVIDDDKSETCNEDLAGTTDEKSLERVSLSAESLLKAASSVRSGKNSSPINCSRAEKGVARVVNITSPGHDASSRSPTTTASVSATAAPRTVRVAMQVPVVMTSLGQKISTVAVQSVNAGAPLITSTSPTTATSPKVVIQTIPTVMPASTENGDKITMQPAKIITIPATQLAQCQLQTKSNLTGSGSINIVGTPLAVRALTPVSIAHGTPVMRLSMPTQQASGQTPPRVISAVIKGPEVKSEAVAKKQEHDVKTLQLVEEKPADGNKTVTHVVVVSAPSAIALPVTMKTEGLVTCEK
UniProt Q8NEZ5, sequence (Q8NEZ5 whole entry, looked up): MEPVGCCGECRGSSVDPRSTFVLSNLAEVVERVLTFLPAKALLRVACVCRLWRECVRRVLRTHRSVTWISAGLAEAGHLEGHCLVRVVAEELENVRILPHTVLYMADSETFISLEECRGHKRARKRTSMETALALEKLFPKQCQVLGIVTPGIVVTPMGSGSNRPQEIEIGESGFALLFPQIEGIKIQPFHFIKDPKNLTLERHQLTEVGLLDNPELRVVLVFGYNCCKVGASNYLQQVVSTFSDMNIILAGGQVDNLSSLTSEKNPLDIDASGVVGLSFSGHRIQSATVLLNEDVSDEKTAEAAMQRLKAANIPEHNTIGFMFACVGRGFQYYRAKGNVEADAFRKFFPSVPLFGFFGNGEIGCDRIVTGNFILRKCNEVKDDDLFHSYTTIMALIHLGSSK

log2 fold change, inactive:
FTL (UniProt P02792) 0.013
EPHX2 (UniProt P34913) -0.018
FLAD1 (UniProt Q8NFF5) 0.035
ELF2 (UniProt Q15723) 0.023
EPB41, A0A2R8Y6D0 -0.015
EIF3I (UniProt Q13347) 0.034
ERCC4 (UniProt Q92889) -0.268
EIF2B4 isoform 2 (UniProt Q9UI10) -0.015
EP400 isoform 5 (UniProt Q96L91) 0.015
GCN1 (UniProt Q92616) 0.036
FBXO22 (UniProt Q8NEZ5) -0.027
GIGYF2 (UniProt Q6Y7W6) -0.028
GAMT (UniProt Q14353) 0.025
ERLIN2 (UniProt O94905) 0.164
EIF2B3 (UniProt Q9NR50) 0.071
GALK1 isoform 2 (UniProt P51570) 0.035
ERAL1 (UniProt O75616) 0.005
EFCAB14 (UniProt O75071) -0.056
FPGT (UniProt O14772) 0.031
FXR2 (UniProt P51116) 0
FAU (UniProt E9PR30) 0.073
FIBP (UniProt O43427) 0.03
EIF2B5 (UniProt Q13144) 0.03
ECI2 (UniProt O75521) -0.033
EED, A0A5F9ZI63 -0.007
DST (UniProt Q03001) -0.047
FYB1 isoform 3 (UniProt O15117) -0.012
EXTL2 (UniProt Q9UBQ6) -0.016
EXOC4 (UniProt Q96A65) 0.03
GGT7 (UniProt Q9UJ14) -0.013
DYNC1I2 isoform 5 (UniProt Q13409) 0.002
FIG4 (UniProt Q92562) -0.106
EXOC2 (UniProt Q96KP1) 0.025
FOXJ3 (UniProt Q9UPW0) -0.009
EPRS (UniProt P07814) 0.012
GALNT2 (UniProt Q10471) -0.069
GGA2 (UniProt Q9UJY4) 0.002

Compound: CN1CCc2c(c3ccccc3n2Cc2ccc(C(=O)NO)cc2)C1 [Tubastatin A]
Experiment: as above
Outline: as §1

log2 fold change, inactive:
FTL (UniProt P02792) 0.187
EPHX2 (UniProt P34913) 0.183
FLAD1 (UniProt Q8NFF5) -0.214
ELF2 (UniProt Q15723) 0.016
EPB41, A0A2R8Y6D0 -0.033
EIF3I (UniProt Q13347) -0.126
ERCC4 (UniProt Q92889) -0.021
EIF2B4 isoform 2 (UniProt Q9UI10) -0.025
EP400 isoform 5 (UniProt Q96L91) -0.022
GCN1 (UniProt Q92616) -0.181
FBXO22 (UniProt Q8NEZ5) -0.002
GIGYF2 (UniProt Q6Y7W6) -0.164
GAMT (UniProt Q14353) -0.059
ERLIN2 (UniProt O94905) 0.016
EIF2B3 (UniProt Q9NR50) -0.103
GALK1 isoform 2 (UniProt P51570) -0.132
ERAL1 (UniProt O75616) -0.151
EFCAB14 (UniProt O75071) 0.077
FPGT (UniProt O14772) -0.111
FXR2 (UniProt P51116) -0.159
FAU (UniProt E9PR30) 0.02
FIBP (UniProt O43427) 0.003
EIF2B5 (UniProt Q13144) -0.06
ECI2 (UniProt O75521) 0.054
EED, A0A5F9ZI63 -0.026
DST (UniProt Q03001) 0.033
FYB1 isoform 3 (UniProt O15117) -0.001
EXTL2 (UniProt Q9UBQ6) 0
EXOC4 (UniProt Q96A65) -0.073
GGT7 (UniProt Q9UJ14) 0.076
DYNC1I2 isoform 5 (UniProt Q13409) 0.007
FIG4 (UniProt Q92562) 0.012
EXOC2 (UniProt Q96KP1) -0.107
FOXJ3 (UniProt Q9UPW0) -0.03
EPRS (UniProt P07814) -0.11
GALNT2 (UniProt Q10471) 0.073
GGA2 (UniProt Q9UJY4) -0.085
